# According to the supplement of paper PMC10849652:
# Of roughly 8,800 targets only a part is listed; those with a hit were picked by preference. About 0.5% of all pairs of compound and target were hits.
# Columns and labels:
# Experiment in all cases: log2 fold change, soluble protein after heating vs DMSO (PISA); higher = thermal stabilisation; K562 lysate, 10 uM; active = over 0.2 and 3.5 SD of the protein, either way, in both replicates (recomputed)
# [1] = compound: C1=CC2=NC=CN=C2C=C1/C=C/3\C(=O)NC(=O)S3
# In short: (§1)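 Log-two fold change in thermal stability relative to solvent controls is reported from duplicates. For each sample, crude K562 extract from dounce-homogenised pellets in PBS pH 7.4 with 1 mM MgCl2, at 1 mg/mL protein, was treated with 10 μM compound for 30 min. Aliquots heated for 3 min across 48°C-58°C were pooled, brought to 0.5% NP-40 at 4°C and cleared at 21,000xg for 90 min. The supernatant was quantified by TMTpro 16plex LC-MS/MS with channel sums equalised.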
# erlotinib = compound: C#Cc1cccc(Nc2ncnc3cc(OCCOC)c(OCCOC)cc23)c1 [erlotinib]
# In short: as §1
# [2] = compound: C1=CC(=CC=C1C2=NC3=C(N2)C=C(C=C3)C(=O)N)OC4=CC=C(C=C4)Cl
# In short: as §1
# [3] = compound: C1=CC=C(C=C1)C2=NC(=C(N2)C3=CC=NC=C3)C4=CC(=C(C=C4)Cl)O
# In short: as §1
# IRAK-1-4 Inhibitor I = compound: C1COCCN1CCN2C3=CC=CC=C3N=C2NC(=O)C4=CC(=CC=C4)[N+](=O)[O-] [IRAK-1-4 Inhibitor I]
# In short: as §1
# [4] = compound: C/C(=N\NC(=O)C1=CC(=CC=C1)S(=O)(=O)N2CCOCC2)/C3=C(C=CC(=C3)Cl)O
# In short: as §1
# [5] = compound: C1=CC2=C(C=CC(=C2)/C=C\3/C(=O)NC(=NCC4=CC=CS4)S3)N=C1
# In short: as §1
# [6] = compound: C1=CC=C2C(=C1)C3=NNC4=CC=CC(=C43)C2=O
# In short: as §1
# [7] = compound: C1CCN(C1)C(=O)NC2=CC=CC(=C2)NC3=NC=C(C(=N3)NCCC4=CN=CN4)Br
# In short: as §1
# [8] = compound: C1CN(CCC1(CC2=CC=C(C=C2)Cl)N)C3=NC=NC4=C3C=CN4
# In short: as §1
# Sequence of UniProt Q9HAV0 (Q9HAV0 whole entry, looked up): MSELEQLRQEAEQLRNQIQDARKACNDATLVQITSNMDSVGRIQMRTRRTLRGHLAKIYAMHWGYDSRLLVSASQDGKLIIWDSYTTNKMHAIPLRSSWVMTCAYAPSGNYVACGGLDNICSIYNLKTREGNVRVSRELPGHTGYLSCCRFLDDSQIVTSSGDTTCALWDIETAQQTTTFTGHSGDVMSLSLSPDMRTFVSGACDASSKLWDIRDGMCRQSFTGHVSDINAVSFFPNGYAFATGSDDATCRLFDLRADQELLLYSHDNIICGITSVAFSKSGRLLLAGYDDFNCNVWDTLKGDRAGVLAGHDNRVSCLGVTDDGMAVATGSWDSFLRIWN
# Sequence of UniProt O43824 (O43824 whole entry, looked up): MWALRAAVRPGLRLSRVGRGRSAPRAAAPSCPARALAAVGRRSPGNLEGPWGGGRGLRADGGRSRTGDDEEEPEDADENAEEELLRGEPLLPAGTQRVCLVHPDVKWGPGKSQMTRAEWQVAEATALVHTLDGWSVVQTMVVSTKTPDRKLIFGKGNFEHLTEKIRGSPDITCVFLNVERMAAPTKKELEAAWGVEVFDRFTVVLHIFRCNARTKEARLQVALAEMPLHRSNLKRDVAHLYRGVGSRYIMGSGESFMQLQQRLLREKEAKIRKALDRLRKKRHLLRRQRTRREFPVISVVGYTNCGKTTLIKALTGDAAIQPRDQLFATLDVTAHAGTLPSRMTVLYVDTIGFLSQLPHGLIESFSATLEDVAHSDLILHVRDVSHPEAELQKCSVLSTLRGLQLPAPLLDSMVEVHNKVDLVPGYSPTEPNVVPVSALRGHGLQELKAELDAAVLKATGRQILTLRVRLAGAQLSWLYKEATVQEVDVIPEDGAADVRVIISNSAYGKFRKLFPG
# Sequence of UniProt Q6ICG6 (Q6ICG6 whole entry, looked up): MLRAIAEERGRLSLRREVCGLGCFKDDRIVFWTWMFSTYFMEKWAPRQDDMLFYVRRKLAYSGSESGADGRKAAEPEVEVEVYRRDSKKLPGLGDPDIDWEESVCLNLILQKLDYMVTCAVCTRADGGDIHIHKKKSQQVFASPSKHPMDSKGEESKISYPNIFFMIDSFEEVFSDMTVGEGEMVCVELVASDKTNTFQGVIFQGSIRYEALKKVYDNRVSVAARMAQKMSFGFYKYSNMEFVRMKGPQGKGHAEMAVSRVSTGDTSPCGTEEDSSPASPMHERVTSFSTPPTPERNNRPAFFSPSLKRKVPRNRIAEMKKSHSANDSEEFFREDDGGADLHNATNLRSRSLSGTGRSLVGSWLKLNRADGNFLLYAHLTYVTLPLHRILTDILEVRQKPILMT
# Sequence of UniProt Q9Y287 (Q9Y287 whole entry, looked up): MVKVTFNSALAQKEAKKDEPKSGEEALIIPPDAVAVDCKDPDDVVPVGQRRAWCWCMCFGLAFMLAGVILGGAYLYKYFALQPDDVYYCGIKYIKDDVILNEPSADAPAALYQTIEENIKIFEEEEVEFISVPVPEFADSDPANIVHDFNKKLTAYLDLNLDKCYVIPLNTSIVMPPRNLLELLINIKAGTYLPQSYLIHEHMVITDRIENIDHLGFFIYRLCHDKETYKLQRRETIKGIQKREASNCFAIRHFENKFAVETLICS
# Sequence of UniProt Q96EW2 (Q96EW2 whole entry, looked up): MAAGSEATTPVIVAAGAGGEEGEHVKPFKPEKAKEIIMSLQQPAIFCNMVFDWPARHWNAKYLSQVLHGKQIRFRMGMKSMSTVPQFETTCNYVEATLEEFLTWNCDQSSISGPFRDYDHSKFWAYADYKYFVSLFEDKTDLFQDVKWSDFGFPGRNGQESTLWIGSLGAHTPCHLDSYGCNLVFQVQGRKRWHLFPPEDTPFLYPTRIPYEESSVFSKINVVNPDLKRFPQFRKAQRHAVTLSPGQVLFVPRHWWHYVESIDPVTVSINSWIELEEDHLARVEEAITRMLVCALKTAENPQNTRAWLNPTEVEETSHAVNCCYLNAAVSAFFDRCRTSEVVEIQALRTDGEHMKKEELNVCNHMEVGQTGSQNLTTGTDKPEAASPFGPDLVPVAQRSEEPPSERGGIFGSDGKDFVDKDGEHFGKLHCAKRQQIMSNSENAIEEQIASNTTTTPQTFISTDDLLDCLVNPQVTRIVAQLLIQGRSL
# Sequence of UniProt Q96A47 (Q96A47 whole entry, looked up): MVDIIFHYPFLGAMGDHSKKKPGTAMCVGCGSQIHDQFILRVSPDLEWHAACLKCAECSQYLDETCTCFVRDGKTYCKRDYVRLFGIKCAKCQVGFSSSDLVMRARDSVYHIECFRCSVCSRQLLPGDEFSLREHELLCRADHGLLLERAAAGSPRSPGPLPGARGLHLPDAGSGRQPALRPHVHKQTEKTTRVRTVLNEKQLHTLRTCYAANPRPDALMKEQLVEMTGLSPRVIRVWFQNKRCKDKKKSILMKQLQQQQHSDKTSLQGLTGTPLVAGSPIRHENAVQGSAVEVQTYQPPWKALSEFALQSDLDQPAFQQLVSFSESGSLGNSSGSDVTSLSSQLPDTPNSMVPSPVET
# Sequence of UniProt P17096 (P17096 whole entry, looked up): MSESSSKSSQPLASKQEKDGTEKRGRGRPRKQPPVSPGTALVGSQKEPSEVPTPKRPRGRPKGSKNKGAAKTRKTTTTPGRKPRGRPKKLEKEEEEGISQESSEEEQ
# Sequence of UniProt Q13478 (Q13478 whole entry, looked up): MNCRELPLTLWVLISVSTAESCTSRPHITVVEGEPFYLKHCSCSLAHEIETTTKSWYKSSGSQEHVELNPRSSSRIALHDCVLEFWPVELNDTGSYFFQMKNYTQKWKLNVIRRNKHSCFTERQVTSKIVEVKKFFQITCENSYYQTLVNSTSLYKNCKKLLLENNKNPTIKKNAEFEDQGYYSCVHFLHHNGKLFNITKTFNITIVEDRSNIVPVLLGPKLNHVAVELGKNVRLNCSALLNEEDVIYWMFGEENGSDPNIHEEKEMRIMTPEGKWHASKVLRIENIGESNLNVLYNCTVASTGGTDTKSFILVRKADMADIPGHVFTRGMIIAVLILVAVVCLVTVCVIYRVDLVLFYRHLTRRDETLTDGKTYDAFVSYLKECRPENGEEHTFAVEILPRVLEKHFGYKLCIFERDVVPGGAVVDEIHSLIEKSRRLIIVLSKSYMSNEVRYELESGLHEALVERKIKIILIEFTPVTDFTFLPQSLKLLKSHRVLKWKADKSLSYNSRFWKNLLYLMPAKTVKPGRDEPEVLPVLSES
# Sequence of UniProt Q99795 (Q99795 whole entry, looked up): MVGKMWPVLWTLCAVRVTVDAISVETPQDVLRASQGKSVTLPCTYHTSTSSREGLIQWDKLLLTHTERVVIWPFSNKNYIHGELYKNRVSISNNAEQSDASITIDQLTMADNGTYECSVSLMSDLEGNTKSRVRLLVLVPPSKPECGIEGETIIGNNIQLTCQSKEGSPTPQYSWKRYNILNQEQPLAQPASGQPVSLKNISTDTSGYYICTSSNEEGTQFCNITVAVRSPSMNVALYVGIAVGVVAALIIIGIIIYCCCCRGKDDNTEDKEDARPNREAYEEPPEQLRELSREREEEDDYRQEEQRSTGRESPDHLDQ
# Sequence of UniProt Q9Y4H2 (Q9Y4H2 whole entry, looked up): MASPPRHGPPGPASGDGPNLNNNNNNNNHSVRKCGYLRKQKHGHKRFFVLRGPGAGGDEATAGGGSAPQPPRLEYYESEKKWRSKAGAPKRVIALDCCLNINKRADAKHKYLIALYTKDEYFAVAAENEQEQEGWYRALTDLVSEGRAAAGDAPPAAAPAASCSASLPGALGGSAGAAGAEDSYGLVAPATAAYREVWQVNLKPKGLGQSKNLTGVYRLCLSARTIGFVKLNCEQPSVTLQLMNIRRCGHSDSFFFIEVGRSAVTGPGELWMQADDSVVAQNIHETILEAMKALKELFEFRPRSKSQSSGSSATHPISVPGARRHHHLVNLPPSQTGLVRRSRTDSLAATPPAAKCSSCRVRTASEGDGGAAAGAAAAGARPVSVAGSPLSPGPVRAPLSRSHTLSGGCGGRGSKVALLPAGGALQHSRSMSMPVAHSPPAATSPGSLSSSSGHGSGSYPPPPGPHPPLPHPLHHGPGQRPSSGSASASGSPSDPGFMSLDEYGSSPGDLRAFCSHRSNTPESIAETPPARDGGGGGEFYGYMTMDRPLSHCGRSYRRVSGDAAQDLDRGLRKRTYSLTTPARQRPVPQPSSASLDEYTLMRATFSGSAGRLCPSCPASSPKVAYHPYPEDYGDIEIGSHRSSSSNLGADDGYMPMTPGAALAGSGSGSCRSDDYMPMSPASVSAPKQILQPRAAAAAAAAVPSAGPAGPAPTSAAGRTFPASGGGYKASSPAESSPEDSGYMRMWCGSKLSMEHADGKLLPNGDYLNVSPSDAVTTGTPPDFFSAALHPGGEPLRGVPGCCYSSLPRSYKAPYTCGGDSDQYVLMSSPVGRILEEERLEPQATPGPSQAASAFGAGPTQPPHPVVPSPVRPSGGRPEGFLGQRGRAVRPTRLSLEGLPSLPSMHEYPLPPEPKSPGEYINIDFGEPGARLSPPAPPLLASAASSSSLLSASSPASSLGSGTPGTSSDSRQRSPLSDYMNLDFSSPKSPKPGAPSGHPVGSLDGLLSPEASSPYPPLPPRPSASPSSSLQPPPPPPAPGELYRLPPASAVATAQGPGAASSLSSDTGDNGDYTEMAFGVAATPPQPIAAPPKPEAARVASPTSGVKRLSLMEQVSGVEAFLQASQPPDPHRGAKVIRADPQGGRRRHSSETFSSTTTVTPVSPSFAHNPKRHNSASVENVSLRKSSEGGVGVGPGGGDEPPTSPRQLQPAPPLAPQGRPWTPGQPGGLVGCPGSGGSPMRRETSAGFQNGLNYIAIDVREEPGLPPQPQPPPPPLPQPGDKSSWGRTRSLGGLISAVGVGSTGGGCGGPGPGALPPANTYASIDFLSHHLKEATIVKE
Target,log2 fold change [1],log2 fold change (erlotinib),log2 fold change [2],log2 fold change [3],log2 fold change (IRAK-1-4 Inhibitor I),log2 fold change [4],log2 fold change [5],log2 fold change [6],log2 fold change [7],log2 fold change [8]
"GYPA, A0A2R8Y7F9",0.066 (inactive),,,,,,,,,
ITPR2 (UniProt Q14571),,0.058 (inactive),0.163 (inactive),-0.051 (inactive),0.021 (inactive),,,,,
HMGA1 isoform 2 (UniProt P17096),,0.042 (inactive),-0.043 (inactive),0.022 (inactive),0 (inactive),,,,,
HYDIN (UniProt Q4G0P3),,,,1.34 (active),0.712 (inactive),-0.022 (inactive),0.005 (inactive),0.036 (inactive),-0.054 (inactive),0.022 (inactive)
ISL2 (UniProt Q96A47),0.032 (inactive),-0.149 (inactive),0.003 (inactive),-0.014 (inactive),0.016 (inactive),,,,,
IMPDH2 (UniProt H0Y4R1),-0.118 (inactive),,,-0.155 (inactive),0.037 (inactive),-0.014 (inactive),0.023 (inactive),-0.029 (inactive),0.099 (inactive),0.076 (inactive)
ITM2B (UniProt Q9Y287),0.026 (inactive),-0.039 (inactive),0.02 (inactive),0.005 (inactive),0.023 (inactive),0.225 (inactive),-0.202 (inactive),0.052 (inactive),,
KIAA0930 isoform 2 (UniProt Q6ICG6),-0.229 (inactive),,,-0.258 (inactive),-0.063 (inactive),-0.004 (inactive),-0.067 (inactive),0.203 (inactive),0.099 (inactive),-0.01 (inactive)
HIST2H2AA3 (UniProt Q6FI13),-0.05 (inactive),-0.012 (inactive),0.002 (inactive),0.126 (inactive),-0.055 (inactive),-0.956 (inactive),-0.054 (inactive),0.012 (inactive),0.083 (inactive),0.019 (inactive)
JAK3 (UniProt P52333),-0.041 (inactive),,,,,0.037 (inactive),-0.075 (inactive),0.23 (inactive),,
"HNRNPL, A0A3B3ITJ4",-0.086 (inactive),,,,,,,,,
HSPBAP1 (UniProt Q96EW2),-0.079 (inactive),0.064 (inactive),-0.098 (inactive),-0.072 (inactive),-0.002 (inactive),,,,0.002 (inactive),0.031 (inactive)
KATNBL1 (UniProt Q9H079),,-0.012 (inactive),-0.02 (inactive),,,0.009 (inactive),0.064 (inactive),-0.001 (inactive),0.045 (inactive),-0.687 (active)
GTPBP6 (UniProt O43824),,,,,,0.187 (inactive),0.11 (inactive),-0.048 (inactive),-0.082 (inactive),0.037 (inactive)
GNB4 (UniProt Q9HAV0),-0.049 (inactive),-0.017 (inactive),0.067 (inactive),-0.057 (inactive),-0.024 (inactive),,,,-0.035 (inactive),-0.005 (inactive)
HNRNPM (UniProt M0R019),,,,,,0.224 (inactive),0.178 (inactive),-0.128 (inactive),,
HOMER3 (UniProt Q9NSC5),-0.078 (inactive),,,,,,,,,
IGF2BP2 (UniProt Q9Y6M1),0.031 (inactive),0.022 (inactive),-0.041 (inactive),0 (inactive),-0.022 (inactive),0.049 (inactive),-0.032 (inactive),-0.08 (inactive),-0.023 (inactive),0.051 (inactive)
HNRNPM (UniProt M0QZM1),0.246 (inactive),,,,,0.07 (inactive),0.044 (inactive),0.066 (inactive),0.046 (inactive),0.086 (inactive)
H3-3A (UniProt P84243),-0.055 (inactive),0.038 (inactive),0.048 (inactive),,,0.001 (inactive),-0.033 (inactive),0.056 (inactive),-0.053 (inactive),-0.315 (active)
IL18R1 (UniProt Q13478),0.041 (inactive),-0.029 (inactive),-0.136 (inactive),0.152 (inactive),-0.043 (inactive),-0.493 (inactive),0.147 (inactive),0.079 (inactive),-0.155 (inactive),0.058 (inactive)
GPA33 (UniProt Q99795),-0.032 (inactive),-0.014 (inactive),-0.002 (inactive),-0.05 (inactive),0.024 (inactive),0.082 (inactive),-0.091 (inactive),-0.151 (inactive),0.001 (inactive),0.046 (inactive)
IRS2 (UniProt Q9Y4H2),0.164 (inactive),0.04 (inactive),-0.099 (inactive),0.143 (inactive),-0.009 (inactive),,,,,
HSPA8 (UniProt E9PN89),-0.095 (inactive),0.02 (inactive),-0.004 (inactive),0.082 (inactive),-0.055 (inactive),,,,-0.045 (inactive),-0.043 (inactive)
GPN2 (UniProt Q9H9Y4),,-0.022 (inactive),0.032 (inactive),-0.041 (inactive),-0.027 (inactive),0.089 (inactive),0.043 (inactive),-0.056 (inactive),-0.241 (active),-0.062 (inactive)
